High-throughput results (PubChem)
Tau ThT inhib: inhibitors of human tau fibril formation, thioflavin T binding; actives 2.1% (n = 270,000); Potency, µM (series often up to 57.4 µM), without a hit: top-dose activity, negative = inhibition, usual class: inhibitors; recombinant tau K18 P301L, heparin-induced fibrillization, ThT fluorescence; further: nearly all actives have a fitted effect of over 55% in size
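Fibril formation assay: tau K18 P301L at 15 uM with trace Alexa 594 label, heparin inducer 20 uM, pH 7 sodium acetate buffer, 37 C for 6 hr; endpoint ThT signal.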
Tau fibril FP: inhibitors of human tau fibril formation | P10636 | K18 P301L tau heparin fibrillization, Alexa594 FP, 6 h | Potency, µM (doses to about 57.7 µM), without a hit: top-dose activity, negative = inhibition, hits mostly inhibitors | actives 0.39% (n = 280,000); further: nearly all actives have a fitted effect of over 55% in size
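FP of Alexa 594-tau after heparin (20 uM) induction. Substrate: human K18 P301L, 15 uM unlabeled, 0.24 uM labeled. Buffer 100 mM sodium acetate pH 7. 6 hr, 37 C.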
Tau fluor counter: counter-screen for tau fibril formation inhibitors. AID 1463. tau K18 P301L (four-repeat tau fragment) Alexa594 fluorescence, heparin fibrillization. Potency, µM (highest dose often 57.7 µM), for inactives: at the top dose activity change, negative = decrease. actives 0.93% (n = 280,000); further: nearly all actives have a fitted effect of over 55% in size
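Human K18 P301L tau (15 uM unlabeled plus 0.24 uM Alexa 594-labeled, final) in 100 mM sodium acetate pH 7 was mixed with compound and 20 uM heparin and incubated 6 hr at 37 C.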
ALDH1A1 inh: blocks purified human ALDH1A1 activity. actives 7.3% (n = 220,000). P00352. Potency, µM (top dose mostly 75.3 µM), without a hit: at the highest dose activity, negative = inhibition, actives largely listed as inhibitors. Purified ALDH1A1, NADH fluorescence, propionaldehyde substrate. AID 1030; active means well fitted inhibition curve with a large enough effect, not every such curve was filed as active; inconclusive means small, poorly fitted or top-dose-only effect, or another doubt; inactive means no such curve, though single readings can be large or run the other way;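 further: plate controls were no enzyme wells and a reference inhibitor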
HPGD block: HPGD (human) dehydrogenase inhibition. actives 4.3% (n = 150,000). P15428. purified HPGD, NADH fluorescence kinetic, PGE2 substrate. AID 894. Potency, µM, inactives show at the top dose activity change, negative = inhibition, most hits filed as inhibitors; active means well fitted inhibition curve with a large enough effect, not every such curve was filed as active; inconclusive means small, poorly fitted or top-dose-only effect, or another doubt; inactive means no such curve, though single readings can be large or run the other way
Target sequence (P15428 whole entry, looked up): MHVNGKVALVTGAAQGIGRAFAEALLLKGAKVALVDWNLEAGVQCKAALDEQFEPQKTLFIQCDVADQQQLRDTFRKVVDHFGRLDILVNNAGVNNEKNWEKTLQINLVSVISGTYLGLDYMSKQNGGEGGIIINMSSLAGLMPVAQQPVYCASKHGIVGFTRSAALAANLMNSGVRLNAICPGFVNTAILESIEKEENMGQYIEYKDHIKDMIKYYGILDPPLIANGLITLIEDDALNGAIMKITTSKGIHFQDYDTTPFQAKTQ
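20 nM HPGD preincubated 15 min at room temperature with compound in 50 mM Tris-HCl pH 8, 0.01% Tween 20. Started with 1 mM NAD+ and 30 uM prostaglandin E2; NADH fluorescence (360/450 nm) read 5 times over 30-s intervals, last minus first.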
JMJD2E inh: blocks human JMJD2E demethylase activity | AID 2147 | B2RXH2 | JMJD2E catalytic domain, FDH-coupled NADH fluorescence (FDH is formaldehyde dehydrogenase) | actives 1.6% (n = 230,000) | Potency, µM (highest dose often 57.1 µM), without a hit: at the highest dose activity change, negative = inhibition, most hits filed as inhibitors; active means well fitted inhibition curve with a large enough effect, not every such curve was filed as active; inconclusive means small, poorly fitted or top-dose-only effect, or another doubt; inactive means no such curve, though single readings can be large or run the other way;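 further: 0% = wells with enzyme and -100% = buffer wells without enzyme; nearly all actives have a fitted effect of over 50% in size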
Target sequence (B2RXH2 1-337 limits assumed): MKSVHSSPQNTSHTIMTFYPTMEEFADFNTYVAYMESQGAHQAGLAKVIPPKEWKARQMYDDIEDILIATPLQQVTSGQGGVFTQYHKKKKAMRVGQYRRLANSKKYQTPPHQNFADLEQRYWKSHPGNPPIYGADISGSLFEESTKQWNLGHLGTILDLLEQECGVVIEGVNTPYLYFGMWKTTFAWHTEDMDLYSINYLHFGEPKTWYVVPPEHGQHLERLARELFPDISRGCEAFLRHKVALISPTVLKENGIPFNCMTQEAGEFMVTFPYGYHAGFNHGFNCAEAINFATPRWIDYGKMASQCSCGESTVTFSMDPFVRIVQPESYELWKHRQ
Active calls of the source: *; ? = inconclusive; . = no result given; ! = a repeat was not active; [ ] = dose if it differs, or a comment. Sampled rows, rich in hits. Any-hit rate of the full collection: about 9.9%. Unless noted, the call rests on the fitted dose curve; in most records, active means well fitted curve in the direction sought with a large enough effect; inconclusive means small, poorly fitted or top-dose-only effect, or another doubt; inactive means no such curve, though single readings can be large; an effect the other way counts as inactive or inconclusive. Unless noted, on the % scale 0 is the no-effect control and ±100 the full control effect; potency means the concentration at half of the fitted maximal effect.

SMILES | Tau ThT inhib | Tau fibril FP | Tau fluor counter | ALDH1A1 inh | HPGD block | JMJD2E inh
COc1cc(/C=N/n2c(-c3ccccc3)n[nH]c2=S)ccc1O | ? | -5% | -25% | 25µM* | . | 25µM*
COc1ccc2c(c1)[C@]1(C)CCC(=O)C[C@H]1CC2 | -3% | -1% | -5% | 2.8µM* | -12% | -27%
CCOC(=O)/C(=N\Nc1cc(Cl)ccc1Cl)N1CCN(CC)CC1 | -15% | -1% | -14% | -3% | -16% | -25%
COc1ccc(-n2c(NC(=O)c3ccc(Br)o3)c(C#N)c3nc4ccccc4nc32)cc1 | 14µM* | -12% | ? | ? | ? | ?
Cc1ccc(-c2nn(-c3ccccc3)cc2C=O)o1 | -16% | 0% | -7% | ? | . | ?
CC(C)(C)c1nnc2sc(SC/C(O)=C(\C#N)c3nc4ccccc4[nH]3)nn2c1=O | ? | 10% | -21% | ? | 20µM* | 4%
COc1ccc(OC)c(S(=O)(=O)N2CCC(C(=O)NCCC3=CCCCC3)CC2)c1 | -3% | 7% | -5% | 22µM* | -10% | -8%
c1ccc(Cc2nnc3sc(C4COc5ccccc5O4)nn23)cc1 (stereo not given) | ? | -4% | -9% | 25µM* | 14µM* | -2%
COc1ccc(-n2nc(C(=O)NCC(=O)NCc3ccccc3OC)c3ccccc3c2=O)c(OC)c1 | 1% | -4% | -4% | 1% | . | ?
CCC(=O)NNC(=O)CCC(=O)Nc1cccc(Cl)c1C | 4% | -4% | 3% | 8% | . | -5%
CC[C@@H]1OC(=O)[C@H](C)[C@H](O[C@@H]2C[C@](C)(OC)[C@H](O)[C@H](C)O2)[C@H](C)[C@H](O[C@@H]2O[C@@H](C)C[C@@H](N(C)C)[C@@H]2O)[C@](C)(O)C[C@H](C)C(=O)[C@H](C)[C@H](O)[C@]1(C)O | . | . | . | 4%[20.9 µM] | -1% | 0%[25.5 µM]
O=S(=O)(/N=C(/Nc1ccccc1)c1ccccc1O)c1ccccc1 | -1% | 1% | 3% | -1% | . | -1%
COc1ccccc1C(=O)NC(=S)Nc1ccc(NC(=O)c2ccco2)cc1 | ? | ? | -29% | 13µM* | . | -7%
O=C(Nc1cc(Sc2ccccn2)cc([N+](=O)[O-])c1)c1cccc(Cl)c1 | 5% | 3% | 3% | -9% | -25% | 1%
CCn1ncc([N+](=O)[O-])c1C(=O)Nc1ccc(C(=O)N2CCCCC2)cc1 | 8% | 0% | 10% | ? | 2.2µM* | 9%
COCCNC(=S)N/N=C1\CC(C)CC(C)(C)C1 (stereo not given) | 0% | -7% | 2% | 8.9µM* | . | ?
O=C(OCc1ccccc1)[C@@H]1COC(c2ccc(Br)cc2)=N1 | -9%[81.4 µM] | 0%[81.3 µM] | -12%[81.3 µM] | 2% | -9% | .
O=C(CNS(=O)(=O)c1cccc2nsnc12)NC1CCCCC1 | 1% | 2% | 2% | 3% | -13% | -1%
CCOC(=O)CSc1nc(N)c2c3c(sc2n1)CCCC3 | -13% | -4% | -23% | 9% | -19% | -7%
CCOC(=O)N1CC=C2C(C#N)=C(N)C(C#N)(C#N)[C@H](c3ccsc3)[C@H]2C1 | ? | ? | -12% | ? | -13% | 61%
CN(C)CCN(Cc1ccccc1)S(=O)(=O)c1ccc2[nH]c(=O)ccc2c1 | -5% | -2% | -8% | . | . | .
O=C(NNc1ccc([N+](=O)[O-])cc1)C1CC1c1ccccc1 (stereo not given) | ? | 6% | -19% | 10µM* | 25µM* | 9%
O=S(=O)(c1ccccc1)N1CN2CN(C1)CN(S(=O)(=O)c1ccccc1)C2 | . | . | . | -2%[13.5 µM] | -5% | .
CCN1CCN(CCOc2cccc(Cl)c2Cl)CC1 | -7% | -2% | -14% | 8.9µM* | . | 6%
O=C(CN1CCN(Cc2ccccc2)CC1)Nc1cccc(C(F)(F)F)c1 | -3% | -2% | -9% | 2% | -11% | 3%
SMILES | Tau ThT inhib | Tau fibril FP | Tau fluor counter | ALDH1A1 inh | HPGD block | JMJD2E inh
CCOC(=O)N1CCN(C(=O)CSCC(=O)Nc2nc(-c3ccc(OC)cc3)cs2)CC1 | ? | -1% | -26% | -5% | -4% | -4%
CC1=C(C(=O)OC(C)C)C(c2ccc(N(C)C)cc2)C2=C(CC(C)(C)CC2=O)N1 (stereo not given) | -9% | 2% | -13% | ? | -9% | 14µM*
CCc1c(C(=O)NC2CCCC2)csc1C | -2% | 8% | 1% | -2% | 14µM* | -1%
CC(C)CN(C(=O)COC(=O)c1ccc2c(c1)NC(=O)CS2)C1CCS(=O)(=O)C1 (stereo not given) | ? | -5% | -6% | 40µM* | ? | 0%
CCOC(=O)c1ccc(NC(=S)Nc2ccccc2)cc1 | -7% | -8% | -22% | ? | -13% | 6%
Cn1c(=O)oc2cc(S(=O)(=O)Nc3cccc(C(=O)O)c3)ccc21 | 3% | 3% | 5% | 14% | -6% | 3%
CCOC(=O)CSc1nc2c(sc(=S)n2Cc2ccco2)c(=O)n1-c1ccccc1 | -3% | -8% | -15% | ? | -11% | -1%
COc1ccccc1NS(=O)(=O)c1ccc(Cl)c(NC(=O)C(C)N2C(=O)c3ccccc3C2=O)c1 (stereo not given) | -11% | -5% | -27% | 18µM* | -9% | -5%
O=C(Nc1cccc(Cl)c1)c1csc(-c2ccccc2)n1 | -12% | -17% | ? | ? | ? | ?
O=C1C2C3C=CC(C3)C2C(=O)N1CCCCN1C(=O)C2C3C=CC(C3)C2C1=O (stereo not given) | -4% | 2% | 3% | ? | -5% | -11%
COc1ccc(Cl)cc1NC(=O)CN(C)C(C)C(=O)NCC1CCCCC1 (stereo not given) | -8% | -2% | -11% | ? | -1% | 4%
COc1cc(OC)nc(NC(=O)COC(=O)c2cccc(Cl)c2)n1 | -7% | -8% | -6% | 0% | . | -1%
CN(C)CC(CCCCC(CN(C)C)C(=O)c1ccccc1)C(=O)c1ccccc1 (stereo not given) | -17% | -9% | -11% | . | . | 23%
O=C(NNC(=S)NC1CCCCC1)c1sc2ccccc2c1Cl | ? | ? | ? | 22µM* | -29% | 6%
Cc1ccc2[nH]cc(C(c3ccccc3)c3ccc(Cl)s3)c2c1 (stereo not given) | ? | ? | 7.9µM*[quencher] | . | . | .
Cc1cc(/C=C(\C#N)C(=O)OCC#N)c(C)n1CC(C)C | -8% | -8% | -13% | 25µM* | . | -28%
Cc1ccc(/C=C/C(=O)Nn2cnnc2)cc1 | 14µM* | ? | -15% | -2% | -1% | 3%
COc1ccc(NC(=O)Nc2nc3c(s2)CCCC3)cc1 | ? | 5% | 18µM*[quencher] | -3% | -2% | -5%
